According to PubChem BioAssay AID1345085 (National Center for Advancing Translational Sciences (NCATS), 2018):
Results filed as inconclusive are left out. Active and inactive are the calls of the source. Calls come from the whole dose curve; as a rule, active = well fitted cell-killing curve with a large enough effect; inconclusive = small, poorly fitted or top-dose-only effect, or effect the other way; inactive = no such curve, though single readings can be large or run the other way. *1 amine or outer side, *2 acyl side, *3 side chain or, on linkers, in order; H or OH if unused. Where a SMILES comes first, the peptide text is derived from it. Bridges are numbered along the chain shown (N, C = ends). Roman numbers before positions name the chains, in order. [ ]: non-standard residue; d: D form. Actinocin(9to1) = Cc1c2oc3c(C)ccc(C(=O)[*:1])c3nc-2c(C(=O)[*:2])c(N)c1=O; NMeV = CN[C@H](C(=O)O)C(C)C; Sar = CNCC(=O)O
Note: nearly all actives have a fitted effect of over 55% in size.
Potency is the fitted concentration of half-maximal effect.

The molecules below were run on CAOV3 (assay: Confirmatory qHTS for gynecologic anti-cancer compounds from libraries of approved drugs and bioactive compounds). Conditions: gynecologic cancer cell panel viability, ATPlite luminescence, 48 h; series mostly up to 57.6 µM.
Procedure, shortened: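 1,000 cells/well; 16 h pre-incubation 37 C, 5% CO2; pin-transferred cpd in DMSO, 11 conc (1:3), 57.5 uM–0.977 nM; 48 h; ATPlite, 15 min RT; luminescence → IC50.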
For `Cc1cc(C(=O)N2CCN(c3cccc(Cl)c3)CC2)n(-c2ccccc2)n1`, the Potency was “inactive”.
With `COc1c(C)c2c(c(O)c1C/C=C(\C)CCC(=O)OCCN1CCOCC1)C(=O)OC2` the Potency was “inactive”.
For `Cc1ccc(C(=O)Nc2ccc(Oc3cc4cnn(C)c4cc3-c3cn[nH]c3)c(F)c2)c(=O)n1-c1ccc(F)cc1`, the Potency was 6.85 µM (active).
With `COc1cc(N2CCC(N(C)C)CC2)ccc1Nc1ncc(Cl)c(Nc2ccccc2P(C)(C)=O)n1` the Potency was 10.9 µM (active).
For `CN1CCN(Cc2ccc(NC(=O)Nc3ccc(Oc4cc(NC(=O)C5CC5)ncn4)cc3)cc2C(F)(F)F)CC1`, the Potency was 13.7 µM (active).
For `CN1C(=O)C(Cc2c[nH]c3ccccc23)NC1=S` (centres undefined), the Potency was “inactive”.
`CN(C)C/C=C/C(=O)Nc1cc2c(Nc3ccc(F)c(Cl)c3)ncnc2cc1OC1CCOC1` (centres undefined) was tested, and the Potency was 10.9 µM (active).
In the case of `CC(=O)Nc1cccc(-n2c(=O)n(C3CC3)c(=O)c3c(Nc4ccc(I)cc4F)n(C)c(=O)c(C)c32)c1`, the Potency is reported as “inactive”.
With `COc1ccccc1N1CCN(CC(O)COc2cccc3ccccc23)CC1` (centres undefined) the Potency was “inactive”.
In the case of `CCCC(=O)O[C@]1(C(=O)CCl)[C@@H](C)C[C@H]2[C@@H]3CCC4=CC(=O)C=C[C@]4(C)[C@@]3(F)C(=O)C[C@@]21C`, the Potency is reported as “inactive”.
In the case of `Cc1cnc(Nc2cccc(CN3CCOCC3)c2)nc1Nc1cccc(S(=O)(=O)NC(C)(C)C)c1`, the Potency is reported as 10.9 µM (active).
With `COc1cc2c(NC3CCN(C(C)C)CC3)nc(C3CCCCC3)nc2cc1OCCCN1CCCC1` the Potency was 8.63 µM (active).
For `O=c1[nH]c(=O)n([C@H]2C[C@H](O)[C@@H](CO)O2)cc1Br`, the Potency was “inactive”.
`CN(C)CC/C=C1\c2ccccc2COc2ccccc21` was tested, and the Potency was “inactive”.
With `COc1cc(F)c(F)c(Nc2ccc(I)cc2F)c1NS(=O)(=O)C1(CC(O)CO)CC1` (centres undefined) the Potency was “inactive”.
`O=c1c2ccccc2nc2n1CCc1c-2[nH]c2ccccc12` was tested, and the Potency was “inactive”.
`CCc1c2c(nc3ccc(OC(=O)N4CCC(N5CCCCC5)CC4)cc13)-c1cc3c(c(=O)n1C2)COC(=O)[C@]3(O)CC` was tested, and the Potency was 19.3 µM (active).
`COc1cc(N2CCC(N3CCN(C)CC3)CC2)ccc1Nc1ncnc(Nc2ccccc2S(=O)(=O)C(C)C)n1` was tested, and the Potency was 15.3 µM (active).
`CNC1CCC(N(Cc2cccc(-c3ccncc3)c2)C(=O)c2sc3ccccc3c2Cl)CC1` (centres undefined) was tested, and the Potency was 27.3 µM (active).
For `NS(=O)(=O)OC[C@@H]1C[C@@H](n2ccc3c(N[C@H]4CCc5ccccc54)ncnc32)C[C@@H]1O`, the Potency was 3.06 µM (active).
In the case of `COc1cc(N2CCC(N)CC2)ccc1Nc1ncc(Cl)c(-c2c[nH]c3ccccc23)n1`, the Potency is reported as 3.43 µM (active).
With `CC(Oc1ccc2[nH]nc(/C=C/c3cnn(CCO)c3)c2c1)c1c(Cl)cncc1Cl` (centres undefined) the Potency was 2.73 µM (active).
For `O=C1NC(=O)C(c2cnc3ccccn23)=C1c1cn2c3c(cccc13)CN(C(=O)N1CCOCC1)CC2`, the Potency was “inactive”.
`COc1cc(N2CCC(N3CCN(C)CC3)CC2)ccc1Nc1ncc(Cl)c(Nc2ccccc2S(=O)(=O)C(C)C)n1` was tested, and the Potency was 3.43 µM (active).
In the case of `FC(F)(F)c1ccc(/C=C/c2nc(COc3ccc(CCCCn4ccnn4)cc3)co2)cc1`, the Potency is reported as “inactive”.
With `CN1C2CCC1CC(OC(=O)[C@H](CO)c1ccccc1)C2` (some centres undefined) the Potency was “inactive”.
In the case of `CN(C)C1CCN(C(=O)c2ccc(NC(=O)Nc3nc(N4CCOCC4)nc(N4CCOCC4)n3)cc2)CC1`, the Potency is reported as 0.611 µM (active).
With `COc1ccc2cc3[n+](cc2c1OC)CCc1cc2c(cc1-3)OCO2` the Potency was “inactive”.
For `Cc1ccn(-c2ccc(-c3ncco3)cc2)c(=O)c1-c1ccc2nc(N)ncc2c1`, the Potency was “inactive”.
In the case of `CN1CCN(c2cccc(Nc3nc4c(-c5ccc(S(C)(=O)=O)cc5)cccn4n3)c2)CC1`, the Potency is reported as 27.3 µM (active).
With `Cc1ccc(-n2[nH]c(C)c(N=Nc3cccc(-c4cccc(C(=O)O)c4)c3O)c2=O)cc1C` the Potency was 27.3 µM (active).
`c1nc2nc(Nc3ccc(N4CCOCC4)cc3)nc(NC3CCCCC3)c2[nH]1` was tested, and the Potency was 4.73 µM (active).
`CCn1c(-c2nonc2N)nc2c(C#CC(C)(C)O)ncc(OCC3CCCNC3)c21` (centres undefined) was tested, and the Potency was 24.3 µM (active).
`Cc1c2oc3c(C)ccc(C(=O)N[C@@H]4C(=O)N[C@H](C(C)C)C(=O)N5CCC[C@H]5C(=O)N(C)CC(=O)N(C)[C@@H](C(C)C)C(=O)O[C@@H]4C)c3nc-2c(C(=O)N[C@@H]2C(=O)N[C@H](C(C)C)C(=O)N3CCC[C@H]3C(=O)N(C)CC(=O)N(C)[C@@H](C(C)C)C(=O)O[C@@H]2C)c(N)c1=O` (I: T[dV]P[Sar][NMeV] / II: T[dV]P[Sar][NMeV]; ester I:1-I:C, II:1-II:C; linker I:N-II:N via Actinocin(9to1)) was tested, and the Potency was 0.344 µM (active).
